The campaign covered roughly 1,100 compounds. About 940 (85%) were called active. So high a share suggests a set chosen from earlier hits. Not all results are given here. Unmarked numbers belong to inactive results.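 The calls were made as follows: active = inhibition exceeding 3 SD of buffer-only control wells (cut at about 26% in these data); inactive = the rest.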

This assay in a line: carbachol calcium response changes in non-induced cells, primary screen, counter-screen for RGS4 activator project, cell-based, HEK293 M3R, non-induced RGS4, Fluo-4 calcium (AID 602283).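 Also: percent drop in integrated peak-minus-baseline over baseline Fluo4 ratio after carbachol.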 Particulars: HEK293 M3R non-induced RGS4, Fluo4 calcium flux, at 10 µM, stronger effect = higher value, after carbachol challenge at its EC90. A general note: A counterscreen serves to expose hits that act by an unwanted route or on another target.
By inhibition is commonly meant the drop in the measured response relative to a control, in per cent. With `COc1cc(/C=C(\C#N)c2nc3ccccc3[nH]2)ccc1O`, the inhibition is 61.3% (active).

Take `CN1CCN(C(=O)N2c3ccccc3CCc3ccccc32)CC1`: the inhibition is 57.3% (active).

Turning to `O=S(=O)(c1ccc(Br)cc1)n1ccc2ccccc21`, the inhibition is 36.8% (active).

On to `C#CC(CCN1CCCCC1)(OC)c1ccccc1` (stereo not given), for which the inhibition was 63.8% (active).

Consider `COc1ccc(C(=O)NC2CCCc3c2cnn3-c2cccc(C)c2C)c(OC)n1` (stereo not given), for which the inhibition is 64.8% (active).

Regarding `CCc1c(C)sc(NC(=O)c2ccc(Br)o2)c1C(=O)OC`, the inhibition is 0% [the number is a placeholder, only the call stands].

For `OCCC1CN(Cc2ccc3nsnc3c2)CCN1C1CCCC1` (stereo not given), the inhibition is 43.8% (active).

As to `Cc1ccc(N2C(=O)CC(Nc3cccc4ccccc34)C2=O)cc1` (stereo not given), the inhibition is 0% [the number is a placeholder, only the call stands].

For the compound `CCC1CCCCN1CCCNC(=O)c1cc2c(Cl)nc3ccccc3c2s1` (stereo not given), the inhibition was 71.8% (active).

Turning to `COc1ccccc1C(CNC(=O)c1cccc(NS(=O)(=O)c2ccc(Br)cc2)c1)N(C)C` (stereo not given), the inhibition is 51.3% (active).

On to `COc1cccc(CNC(=O)CCC2CCCN(Cc3ccc(OC(F)F)cc3)C2)c1` (stereo not given), for which the inhibition is 83.8% (active).

Regarding `S=c1[nH]nc(-c2ccc(Cl)cc2)n1CC1CCCO1` (stereo not given), the inhibition was 0% [the number is a placeholder, only the call stands].

For the compound `CN(C)CCOc1ccc(Cl)cc1C(C)(C)C`, the inhibition was 47.8% (active).

For the compound `Oc1ccccc1N1CCN(c2ncnc3sc(-c4ccccc4)cc23)CC1`, the inhibition was 26.3% (active).

Consider `COc1cccc(-c2cc3nc4c(c(N5CCC6(CC5)OCCO6)n3n2)CCCC4)c1`, for which the inhibition was 31.8% (active).

`COc1ccc(-c2cc(C(=O)N(C)Cc3ccccc3)c3ccccc3n2)cc1`: the inhibition was 72.3% (active).

For the compound `Cc1ccc(C)c(N2CCN(C(=O)CCCn3c(=O)c4cccn4c4cccnc43)CC2)c1`, the inhibition is 55.3% (active).

Consider `COC(=O)c1ccc(CN2CCC(CO)(Cc3ccc(OC)cc3)CC2)cc1`, for which the inhibition is 70.8% (active).

With `Cc1nc(N2CCN(c3ccccn3)CC2)c2c(C)c(C(=O)Nc3ccc(F)cc3)sc2n1`, the inhibition is 72.8% (active).

In the case of `Cc1ccccc1C(OCCN(C)C)C1CCCCC1` (stereo not given), the inhibition was 95.3% (active).

As for `Cc1ccc(SCC(=O)c2cc(C)c(OC(=S)N(C)C)c(C)c2)cc1`, the inhibition is 42.8% (active).

On to `Cc1oc2c(F)c(F)c(F)c(F)c2c1S(=O)(=O)Nc1cccc(C(F)(F)F)c1`, for which the inhibition was 88.8% (active).

Turning to `Cc1ccc(C)c(N2CCN(C(=O)CCCCCn3c(=S)[nH]c4ccc(N5CCOCC5)cc4c3=O)CC2)c1`, the inhibition is 52.8% (active).

Take `Cc1cccc(-c2nc3ccc(C(=O)NCCN4CCN(C)CC4)cc3nc2-c2cccc(C)c2)c1`: the inhibition was 93.8% (active).

As for `COc1ccc(CN(C)C(=O)c2cc(-c3ccc(C)cc3C)nc3ccccc23)c(OC)c1OC`, the inhibition was 51.3% (active).

Consider `CCOC(=O)C1=C(NC(=S)NC(=O)c2ccccc2)c2ccccc2CC1(C)C`, for which the inhibition was 61.3% (active).

Take `CC(C)C(c1nnnn1CCc1ccccc1)N1CCN(C(=O)c2ccco2)CC1` (stereo not given): the inhibition was 25.8% (active).

For `N=c1c2c3c(sc2nc2n1CCCCC2)CCCC3`, the inhibition was 55.8% (active).

In the case of `O=C(Cn1c(N2CCN(C/C=C/c3ccccc3)CC2)nc2ccccc21)c1ccccc1`, the inhibition was 91.8% (active).

As to `COc1cccc(/C=N/Nc2cc(C)nc(-c3ccccc3O)n2)c1O`, the inhibition was 85.8% (active).

As for `CN(C)c1ccc(/C=C2\NC(=S)N(Cc3ccccc3)C2=O)cc1`, the inhibition was 62.8% (active).

As to `O=C(CN1CCCCCC1)Nc1ccc(S(=O)(=O)N2CCCCC2)cc1`, the inhibition is 83.8% (active).

For the compound `CCc1ccccc1NC(=O)[C@@H]1CCC(=O)N1C1OC(=O)c2c1ccc(OC)c2OC` (stereo not given in full), the inhibition was 0% [the number is a placeholder, only the call stands].

Regarding `CCCCCC(O)(CCN1CCCCC1)c1ccccc1` (stereo not given), the inhibition is 95.3% (active).

In the case of `Cc1ccc(OCCCCN2CCCCC2)c(Br)c1`, the inhibition was 0% [the number is a placeholder, only the call stands].

Consider `COc1ccc(C(=O)Nc2nc(-c3ccc(S(=O)(=O)N4CCOCC4)cc3)cs2)cc1`, for which the inhibition was 36.3% (active).

Consider `O=C(c1cccs1)C1C(c2ccc(Br)cc2)NC(=S)NC1(O)C(F)(F)F` (stereo not given), for which the inhibition was 90.8% (active).

Consider `CCOc1ccc(C(CC(=O)O)NC(=O)COc2ccccc2)cc1` (stereo not given), for which the inhibition was 0% [the number is a placeholder, only the call stands].

In the case of `OC(CN=c1sc2ccccc2n1CC(O)COc1ccccc1)COc1ccccc1` (stereo not given), the inhibition was 92.8% (active).

`COc1ccc(CN2CCCC(C(=O)c3ccc(Cl)cc3)C2)cc1Cn1cncn1` (stereo not given): the inhibition is 68.8% (active).

As for `Cc1cc2oc3ccc(NCCC4CCCN4C)cc3c(=O)c2cc1C` (stereo not given), the inhibition was 87.8% (active).

For `COc1ccc(/C=C(\C#N)c2c[nH]c3ccccc23)cc1`, the inhibition was 70.8% (active).

Consider `Cc1cccc(-c2nc(Nc3ccc(O)cc3)c3ccccc3n2)c1`, for which the inhibition was 35.3% (active).

Take `CCOC(=O)c1c(NC(=O)NC(C)(C)C)sc2c1CCN(C)C2`: the inhibition is 0% [the number is a placeholder, only the call stands].

In the case of `Cc1ccc(OS(=O)(=O)c2ccc(-c3csc(C)n3)s2)c(C)c1`, the inhibition is 33.8% (active).

Regarding `CCC1C=C(c2ccccc2)C=CN=C1N(CC)CC` (stereo not given), the inhibition was 83.8% (active).

For `Cc1nn(C)cc1N1C(=O)c2cccc3c(N)ccc(c23)C1=O`, the inhibition was 101% (active).

Turning to `CCCN(CCc1ccccc1)C1CCc2c(O)cccc2C1` (stereo not given), the inhibition is 34.8% (active).

For `CN(C)S(=O)(=O)N1CCC(Oc2cccc(C(=O)NCCCC3CCCC3)c2)CC1`, the inhibition is 61.8% (active).

On to `Cc1ccnc(SCCn2c(N(C)Cc3ccccc3)nc3c2c(=O)n(C)c(=O)n3C)n1`, for which the inhibition was 28.3% (active).
